Molecules are shown by their SMILES. About 83,000 compounds went through this panel and 20% of them were active in at least one assay; those are over-represented in the sample as a whole.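 For each line, cells grew in 96-well plates with the test compound present at a single concentration for 48 hours.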 Unmarked numbers belong to inactive results. The source made the active and inactive calls. How the source made its calls: active means growth percent below 10; inactive means the rest.

Among the data in PubChem BioAssay (NCI) are growth values, retold here.

The test system of the test is HL-60(TB) leukemia. Put plainly: NCI-60 one-dose screen, 48 h (100 = growth as untreated, 0 = no growth, -100 = all killed). To be noted: 10 µM unless noted.
Take `COc1cc(C)c(Cl)cc1C1=NN(c2ccc(S(N)(=O)=O)cc2)C(/C=C/c2ccccc2)C1` (stereo not given): the growth is 63.6%.
Take `COc1cccc2c1C=C1CCCCC3=Cc4c(OC)cccc4OC13O2`: the growth is 19.1%.
On to `c1coc(-c2c3ccc(=[N+]4CCCCC4)cc-3oc3cc(N4CCCCC4)ccc23)c1`, for which the growth is -57.5% (active).
For `CC(CCC#N)(CCC#N)C(=O)c1ccccc1` the value was 88.7%; for `O=[N+]([O-])c1cccc(N=C(Nc2cccc([N+](=O)[O-])c2)c2ccccc2)c1`, 102%.
For `CS(=O)(=O)c1ccc(-c2cnn3ccc(-c4cccc(S(=O)(=O)C5CC5)c4)nc23)cc1` the value was 24.3%; for `O=C1CSC(=S)N1Cc1cccnc1`, 13.8%.
In the case of `Nc1c(C(=O)O)[nH]c(=O)[nH]c1=O` it was 81.3%.
`O=C(NCCCCNC(=O)OCc1ccc2c(Cl)cc(Cl)c(O)c2n1)OCc1ccc2c(Cl)cc(Cl)c(O)c2n1`: the growth is -49.2% (active).
For `N#CC1=C(/N=C/c2ccccc2)Oc2c(ccc3ccccc23)C1c1ccccc1` (stereo not given) the value was 0.269% (active); for `O=c1c(N=Nc2nccs2)c(-c2ccccc2)[nH]n1-c1nc(-c2ccccc2)cs1`, 15.8%.
In the case of `Fc1c[c-]c(-c2ccccn2)c(F)c1.Fc1c[c-]c(-c2ccccn2)c(F)c1.[Cl][Pt+].[Cl][Pt+].c1ccc([PH+](C[PH+](c2ccccc2)c2ccccc2)c2ccccc2)cc1` it was 6.62% (active); in that of `CN(C)CCNc1nc2ccccc2c2c(=O)c3cc(F)ccc3sc12`, 38.1%; in that of `O=C(Cc1ccccc1)Cc1ccccc1`, 99.2%.
Turning to `CN(C)CCOc1ccc(-c2nc3ccc(-c4nc5ccc(N6CCN(C)CC6)cc5[nH]4)cc3[nH]2)cc1`, the growth is 72.1%.
As to `CC(=O)c1cccc(NS(=O)(=O)c2ccc(C)cc2)c1`, the growth was 70.9%.
Turning to `COc1cc(CN(CCC(O)N2CCCC2=O)Cc2ccc3c(c2)OCO3)cc(OC)c1OC` (stereo not given), the growth is 90.6%.
In the case of `COC(=O)c1ccc([N+](=O)[O-])c(C)c1` it was 85.5%.
For `COc1cccc(C(=O)NNc2nc(N3CCOCC3)nc(N3CCN(C(c4ccccc4)c4ccccc4)CC3)n2)c1` the value was 76.4%.
In the case of `Cc1ccc(S(=O)(=O)Oc2ccc([N+](=O)[O-])cc2[N+](=O)[O-])cc1` it was 47.9%.
As for `Cc1sc(N=Nc2ccc(N(C)C)cc2)[n+]([O-])c1C`, the growth was 92.7%.
For `CCCCCCCCCCCCCCCCCC1=NCCN1CCO` the value was 36.3%.
For `CC(C)C1=C(O)C2=C(C(=O)C1=O)[C@@]1(C)CCCC(C)(C)[C@@H]1CC2` the value was 56.4%; for `CCCCCN1C=C/C(=C\C(=O)N(C)c2ccc(Br)cc2)c2ccccc21`, 98.2%; for `CC1(C)CC[C@]2(C(N)=O)CC[C@]3(C)C(=CC[C@@H]4[C@@]5(C)C/C(=C/c6cccnc6)C(=O)C(C)(C)[C@@H]5CC[C@]43C)[C@@H]2C1`, -24.7% [100 µM] (active).
